Shown is part of a subset that was picked to be rich in hits.
nsP2pro primary: blocks chikungunya virus nsP2 protease peptide cleavage | Q8JUX6 | FRET peptide cleavage, nsP2pro, fluorescence 1 h | Potency, µM (doses to about 24.9 µM), for inactives: at the top dose activity change, negative = inhibition, actives largely listed as inhibitors | 31,000 compounds, 1.1% hits | AID 1964107; note: nearly all actives have a fitted effect of over 60% in size
Target sequence (Q8JUX6 whole entry, looked up): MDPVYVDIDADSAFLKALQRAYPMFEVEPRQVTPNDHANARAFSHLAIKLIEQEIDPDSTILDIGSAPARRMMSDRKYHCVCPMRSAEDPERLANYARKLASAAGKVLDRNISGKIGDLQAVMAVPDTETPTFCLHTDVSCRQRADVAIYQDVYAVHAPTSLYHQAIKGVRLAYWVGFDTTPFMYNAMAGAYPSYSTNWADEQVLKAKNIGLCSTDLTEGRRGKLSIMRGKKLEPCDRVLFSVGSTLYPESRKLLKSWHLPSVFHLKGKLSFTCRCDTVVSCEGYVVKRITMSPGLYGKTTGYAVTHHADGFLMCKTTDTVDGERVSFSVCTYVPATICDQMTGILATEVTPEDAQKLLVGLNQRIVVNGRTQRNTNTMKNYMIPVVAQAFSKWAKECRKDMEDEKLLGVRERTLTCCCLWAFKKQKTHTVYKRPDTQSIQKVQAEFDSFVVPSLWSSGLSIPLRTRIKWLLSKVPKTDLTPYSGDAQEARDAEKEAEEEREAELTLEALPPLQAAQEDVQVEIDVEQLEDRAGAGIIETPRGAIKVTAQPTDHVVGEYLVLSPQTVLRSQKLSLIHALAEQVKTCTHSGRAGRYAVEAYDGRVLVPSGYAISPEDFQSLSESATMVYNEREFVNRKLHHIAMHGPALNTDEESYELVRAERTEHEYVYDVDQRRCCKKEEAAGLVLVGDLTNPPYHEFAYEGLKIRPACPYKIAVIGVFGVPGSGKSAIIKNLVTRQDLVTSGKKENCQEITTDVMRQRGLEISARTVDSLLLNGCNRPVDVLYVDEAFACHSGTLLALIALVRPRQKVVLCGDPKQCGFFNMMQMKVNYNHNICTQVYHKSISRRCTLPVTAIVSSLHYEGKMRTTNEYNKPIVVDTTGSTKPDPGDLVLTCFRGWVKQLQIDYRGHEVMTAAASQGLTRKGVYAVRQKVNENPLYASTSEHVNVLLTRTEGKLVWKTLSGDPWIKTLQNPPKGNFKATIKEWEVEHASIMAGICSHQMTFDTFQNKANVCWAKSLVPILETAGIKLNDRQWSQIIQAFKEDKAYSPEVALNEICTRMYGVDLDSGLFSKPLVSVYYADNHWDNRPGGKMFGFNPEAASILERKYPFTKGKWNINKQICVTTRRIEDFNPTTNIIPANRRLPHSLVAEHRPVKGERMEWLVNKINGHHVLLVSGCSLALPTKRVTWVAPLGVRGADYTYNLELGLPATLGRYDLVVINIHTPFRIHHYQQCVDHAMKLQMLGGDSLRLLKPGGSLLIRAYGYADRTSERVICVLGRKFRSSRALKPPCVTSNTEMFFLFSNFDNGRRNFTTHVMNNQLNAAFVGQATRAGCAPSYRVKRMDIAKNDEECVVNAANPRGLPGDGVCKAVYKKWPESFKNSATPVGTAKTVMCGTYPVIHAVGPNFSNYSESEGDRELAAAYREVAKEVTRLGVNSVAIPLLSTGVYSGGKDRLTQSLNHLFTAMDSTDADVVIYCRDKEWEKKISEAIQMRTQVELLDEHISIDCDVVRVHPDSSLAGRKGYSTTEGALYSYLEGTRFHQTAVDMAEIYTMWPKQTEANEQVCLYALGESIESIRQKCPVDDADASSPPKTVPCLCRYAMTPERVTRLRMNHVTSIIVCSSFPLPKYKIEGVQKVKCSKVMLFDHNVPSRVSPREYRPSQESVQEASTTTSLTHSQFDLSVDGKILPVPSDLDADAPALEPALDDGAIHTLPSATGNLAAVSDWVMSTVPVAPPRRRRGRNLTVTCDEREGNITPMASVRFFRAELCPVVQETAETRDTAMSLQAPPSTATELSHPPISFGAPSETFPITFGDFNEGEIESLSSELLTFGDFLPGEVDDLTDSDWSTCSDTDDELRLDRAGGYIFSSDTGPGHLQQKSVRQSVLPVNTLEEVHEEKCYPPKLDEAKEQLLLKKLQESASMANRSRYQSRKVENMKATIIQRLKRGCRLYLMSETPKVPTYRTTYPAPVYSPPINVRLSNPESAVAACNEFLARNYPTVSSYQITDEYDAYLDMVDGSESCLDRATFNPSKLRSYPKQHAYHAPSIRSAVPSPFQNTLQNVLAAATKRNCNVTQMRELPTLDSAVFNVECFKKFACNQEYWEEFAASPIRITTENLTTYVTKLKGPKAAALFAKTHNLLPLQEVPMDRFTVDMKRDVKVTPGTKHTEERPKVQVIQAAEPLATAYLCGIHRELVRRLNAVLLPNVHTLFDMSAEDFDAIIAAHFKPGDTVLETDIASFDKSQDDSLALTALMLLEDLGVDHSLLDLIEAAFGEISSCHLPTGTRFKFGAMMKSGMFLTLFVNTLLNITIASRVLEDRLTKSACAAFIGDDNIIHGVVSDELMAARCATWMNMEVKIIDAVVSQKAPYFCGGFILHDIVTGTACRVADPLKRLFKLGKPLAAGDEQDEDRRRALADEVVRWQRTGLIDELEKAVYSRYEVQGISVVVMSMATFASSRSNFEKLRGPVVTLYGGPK
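Recombinant nsP2pro (150 nM) was preincubated with compound 15 min at room temperature in 10 mM Tris-HCl pH 8.0, 0.01% Tween 20. Peptide 2 FRET substrate (2.5 uM) was then added and fluorescence read after 1 h. Seven-point series, up to 25 uM.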
CHIKV nsP2 cell: inhibits CHIKV nsP2 protease in cells | 450 compounds, 10% hits | AID 1964100 | cell-based CHIKV nsP2 protease reporter assay | shares compounds with nsP2pro primary | Potency, µM (doses to about 51.1 µM), for inactives: at the highest dose activity change, negative = inhibition, actives largely listed as inhibitors; note: nearly all actives have a fitted effect of over 70% in size
NSP2 full ctr: inhibits full-length CHIKV NSP2 enzyme; 410 compounds, 39% hits; shares compounds with nsP2pro primary; AID 1964101; Potency, µM (series often up to 50.7 µM), for inactives: at the highest dose activity change, negative = inhibition, hits mostly inhibitors; Full-length CHIKV NSP2 protease enzymatic counterscreen; note: nearly all actives have a fitted effect of over 65% in size
Furin counterscr: inhibits human furin in a CHIKV nsP2 protease selectivity counterscreen; shares compounds with nsP2pro primary; Recombinant human furin enzymatic counterscreen, fluorogenic substrate; Potency, µM (doses to about 50.6 µM), inactives show at the highest dose activity change, negative = inhibition, usual class: inhibitors; 410 compounds, 6% hits
NS23 peptide cs: selectivity test for CHIKV nsP2 protease inhibitors: endogenous NS2/3 peptide. Purified CHIKV nsP2 protease, endogenous NS2/3 peptide cleavage. AID 1964103. shares compounds with nsP2pro primary. Potency, µM (series often up to 51 µM), inactives show top-dose activity change, negative = inhibition, hits mostly inhibitors. 410 compounds, 34% hits; note: nearly all actives have a fitted effect of over 55% in size
Papain counter: inhibits papain in a CHIKV nsP2 protease selectivity counterscreen; shares compounds with nsP2pro primary; purified papain protease activity, enzymatic inhibition; Potency, µM (titrated, usually from 51 µM), for the others: at the highest dose activity change, negative = inhibition, most hits filed as inhibitors; 410 compounds, 5% hits; AID 1964104
nsP2pro confirm: CHIKV nsP2 protease inhibition, confirmatory qHTS. shares compounds with nsP2pro primary. CHIKV nsP2 protease enzymatic activity, qHTS. Potency, µM (series often up to 25.5 µM), without a hit: top-dose activity change, negative = inhibition, hits mostly inhibitors. 410 compounds, 43% hits; note: nearly all actives have a fitted effect of over 75% in size
HCV NS3 4A cs: HCV NS3/4A protease inhibition, counterscreen. Potency, µM (titrated, usually from 50.9 µM), hits mostly inhibitors. shares compounds with nsP2pro primary. HCV NS3/4A protease biochemical counterscreen. 410 compounds, 20% hits; note: nearly all actives have a fitted effect of over 55% in size
Starred values were filed as active, the others as inactive; i = inactive; ? = inconclusive; / = no result shown; [ ] = dose if it differs, or a comment. Calls come from the whole dose curve. % is set by controls: 0 for no effect and ±100 for the full control effect; potency is the fitted concentration of half-maximal effect.

SMILES	nsP2pro primary	CHIKV nsP2 cell	others
Cc1ccc(C)c(N2CCN(C(=O)Cn3ncc4ccsc4c3=O)CC2)c1	-19.2%	/
O=C(Nc1cccs1)NC1CCN(c2ccc(C(F)(F)F)cn2)C1 (stereo not drawn)	?	?	NSP2 full ctr=?;Furin counterscr=-3.3%;NS23 peptide cs=?;Papain counter=-15.3%;nsP2pro confirm=?;HCV NS3 4A cs=i
c1ccc(-c2cnc(Nc3ccc(OCCN4CCCC4)cc3)s2)cc1	127.2%	/
C=C(C)C(=O)OC1CC(CO)CCC/C(CO)=C/C2OC(=O)C(=C)C21 (stereo not drawn)	-19.7%	/
CN1CCC(NC(=O)CC2(Cc3ccccc3)C(=O)N(C)c3ccccc32)CC1 (stereo not drawn)	-2.3%	/
N[C@H](CO)C(=O)O	-26.2%	/
O=C(Nc1ccc(OC(F)(F)F)cc1)c1nc2ccccc2nc1N1CCCCC1	?	36.6%
COc1ccccc1CNc1nc(-c2ccco2)nn1S(=O)(=O)c1ccc(Cl)cc1	8.91µM*	17.0%
CC1CCc2c(sc(NC(=O)COc3ccccc3)c2C(=O)Nc2ccccc2Cl)C1 (stereo not drawn)	-2.9%	/
CCOc1ccc(CCNC(=O)c2cc3ccccc3o2)cc1OCC	-1.7%	/
Cc1ccc([N+](=O)[O-])[c]2c1[O][Hg]2	1.57µM*	1.41µM*	NSP2 full ctr=?;Furin counterscr=1.3µM*;NS23 peptide cs=5.8µM*;Papain counter=-16.8%;nsP2pro confirm=0.711µM*;HCV NS3 4A cs=0.259µM*
C=CC(C)(O)C1CC2C3(C)CCCC(C)(C)C3C(O)C(O)C2(C)O1 (stereo not drawn)	2.4%	/
Cc1noc(C)c1S(=O)(=O)N(C)C1CCOc2ccccc21 (stereo not drawn)	-3.9%[39.2 µM]	/
CC(C)CNC(=O)c1nc(-c2ccc(Cl)cc2)c2cnccn12	-2.5%[39.2 µM]	/
Cc1noc(C2CN(C(=O)c3cc(-c4ccco4)[nH]n3)CC2c2ccccc2)n1 (stereo not drawn)	10µM*	7.9%	NSP2 full ctr=8.19µM*;Furin counterscr=-9.3%;NS23 peptide cs=?;Papain counter=-13.4%;nsP2pro confirm=8.96µM*;HCV NS3 4A cs=?
O=[N+]([O-])c1cc(Cl)ccc1S(=O)(=O)N1CCN(Cc2ccccc2)CC1	-6.8%	/
CCOc1ccc(CCN(C)C(=O)c2cc3sccc3n2Cc2ccccc2)cc1OCC	3.9%	/
O=C(O)C(c1ccc2c(c1)OCCO2)N1CCCN(c2ncccn2)CC1 (stereo not drawn)	-3.9%	/
CC(N)Cc1c[nH]c2ccccc12 (stereo not drawn)	-12.2%	/
Cc1c(C(=O)NCc2cccnc2)nn(-c2ccc(Cl)cc2Cl)c1-c1ccc(Cl)cc1	48.5%	/
C=C(C(=O)O)C1CC2=C(C)C(=O)CC2C(C)CC1O (stereo not drawn)	4.42µM*	?	NSP2 full ctr=?;Furin counterscr=-4.6%;NS23 peptide cs=?;Papain counter=-3.2%;nsP2pro confirm=?;HCV NS3 4A cs=i
O=C(N1CCOCC1)N1CCN(c2ccc(Cl)cc2)CC1	-1.1%	/
CNc1oc(-c2c[nH]c3ccccc23)nc1C#N	i	/
Cc1cc(CN2CCC23Cc2ccccc2NC3=O)no1 (stereo not drawn)	-15.9%[39.2 µM]	/
CC(Cc1ccc(O)c(O)c1)C(C)Cc1ccc(O)c(O)c1 (stereo not drawn)	9.88µM*	33.8%	NSP2 full ctr=29.1µM*;Furin counterscr=-16.3%;NS23 peptide cs=20.6µM*;Papain counter=-15.7%;nsP2pro confirm=7.98µM*;HCV NS3 4A cs=i
SMILES	nsP2pro primary	CHIKV nsP2 cell	others
Cc1cccc(-c2nocc2CCC(=O)NCc2ccc(F)cc2F)c1	3.1%	/
CCN1C(=O)C2CC3(CCN(Cc4cnn(CC)c4C)CC3)CN2C1=O (stereo not drawn)	-0.5%	/
NCCc1c[nH]c2ccccc12	-22.1%	/
O=C(NCCc1ccc2c(c1)OCO2)c1cc2sccc2n1Cc1ccccc1	1.5%	/
Cc1c(C(=O)OCC2CCCC2)[nH]c2c1C(=O)CC(c1ccco1)C2 (stereo not drawn)	3.98µM*	?	NSP2 full ctr=-15.4%;Furin counterscr=-3.7%;NS23 peptide cs=-5.0%;Papain counter=-4.0%;nsP2pro confirm=8.5%;HCV NS3 4A cs=i
C[C@@H]1O[C@@H](O[C@H]2[C@@H]3C=CO[C@@H](O[C@@H]4O[C@H](CO)[C@@H](O)[C@H](O)[C@H]4O)[C@@H]3[C@@]3(CO)O[C@@H]23)[C@H](O)[C@H](OC(=O)/C=C/c2ccc(O)c(O)c2)[C@H]1O	?	6.5%[17.6 µM]	NSP2 full ctr=-6.4%[17.3 µM];Furin counterscr=-7.0%[17.3 µM];NS23 peptide cs=-16.5%[17.2 µM];Papain counter=-10.6%[17.2 µM];nsP2pro confirm=-13.9%[8.62 µM];HCV NS3 4A cs=i
OC1(Cn2ccnc2)CCN(Cc2ccccc2Cn2cccn2)CC1	i	/
Cc1cc(-c2cnc(Nc3ccc(F)cc3)c3c2CCO3)ccn1	-23.2%[39.2 µM]	/
CCOc1ccc(Cc2cc([C@@H]3O[C@H](SC)[C@@H](O)[C@H](O)[C@H]3O)ccc2Cl)cc1	-12.0%	/
Cc1nc(CC2CCN(C(=O)CCc3cc4n(n3)CCCNC4)CC2)no1	-0.5%	/
COc1cc(O)c(C(CC(=O)N2CCCC(c3nc4ccccc4o3)C2)c2ccc3c(c2)OCO3)c(OC)c1 (stereo not drawn)	-21.0%[39.2 µM]	/
Oc1cccc(O)c1O	8.81µM*	-19.3%	NSP2 full ctr=14.6µM*;Furin counterscr=-14.9%;NS23 peptide cs=8.19µM*;Papain counter=-12.2%;nsP2pro confirm=1.79µM*;HCV NS3 4A cs=3.26µM*
CCN(CC)c1cc(CCC(=O)NCCCN2CCOCC2)ccn1	i	/
Cc1cc(C(=O)N2CCC3(CC2)CC(O)CCO3)c(C)o1 (stereo not drawn)	-10.7%	/
COc1ccc(CNc2nc(-c3ccco3)nn2S(=O)(=O)c2ccc3ccccc3c2)cc1OC	?	15.5%
C[C@@H]1O[C@@H](O[C@H]2[C@@H]3C=CO[C@@H](O[C@@H]4O[C@H](CO)[C@@H](O)[C@H](O)[C@H]4O)[C@@H]3[C@@]3(CO)O[C@@H]23)[C@H](OC(=O)/C=C/c2ccc(O)c(O)c2)[C@H](O)[C@H]1O	?	-2.7%[17.6 µM]	NSP2 full ctr=-1.5%[17.3 µM];Furin counterscr=-8.6%[17.3 µM];NS23 peptide cs=-13.3%[17.2 µM];Papain counter=-11.7%[17.2 µM];nsP2pro confirm=-24.1%[8.62 µM];HCV NS3 4A cs=i
Cc1coc2c1C(=O)C(=O)c1c-2ccc2c(C)cccc12	?	-1.6%	NSP2 full ctr=?;Furin counterscr=-13.5%;NS23 peptide cs=?;Papain counter=?;nsP2pro confirm=?;HCV NS3 4A cs=i
C=C1CCC2C(C)(C(=O)O)CC(O)CC2(C)C1CC/C(C)=C/C(=O)O (stereo not drawn)	-7.9%	/
COc1ccc(-c2ccc3nc(-c4ccc(F)c(C)c4)oc3c2)c(OC)c1OC	-4.1%	/
CNc1nc2c(s1)C(c1ccc(Cl)cc1)CC(=O)N2 (stereo not drawn)	3.16µM*	46.3%	NSP2 full ctr=2.91µM*;Furin counterscr=-10.4%;NS23 peptide cs=8.19µM*;Papain counter=23.4%;nsP2pro confirm=5.65µM*;HCV NS3 4A cs=i

Screening results deposited in PubChem by National Center for Advancing Translational Sciences (NCATS).
